# This is part of a sample that, as a whole, favours compounds with a hit. Of some 79,000 tested, about 15% had one in any assay. Unmarked numbers belong to inactive results. Calls of active or inactive are those of the source. Cut-off read from the data, not from the text of the source: active = growth inhibition above about 70%; inactive = the rest.
# Tests used:
# [1] = NCI Yeast Anticancer Drug Screen. Data for the rad50 strain (AID 155);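 note: 0% = growth of vehicle-only cultures of the same strain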; settings: S. cerevisiae rad50 strain growth inhibition; at 50.0 µM; active compounds read high
# Procedure, shortened: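 Vehicle-treated cultures provide the reference for the growth inhibition reported for compound-exposed, repair-deficient yeast.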
# [2] = NCI Yeast Anticancer Drug Screen. Data for the mec2-1 strain (AID 157); settings: S. cerevisiae mec2-1 strain, at 50.0 µM, active compounds read high
# Procedure, shortened: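 Cells of the genetically defined mec2-1 yeast strain are incubated with test compound. Inhibition of growth is calculated against vehicle-treated controls.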
# [3] = NCI Yeast Anticancer Drug Screen. Data for the sgs1 mgt1 strain (AID 161);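 note: 0% = growth of cultures given vehicle only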; settings: S. cerevisiae sgs1 mgt1 strain, at 50.0 µM, active compounds read high
# Procedure, shortened: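 Mutant yeast exposed to compound; growth scored against vehicle-only wells.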
# [4] = NCI Yeast Anticancer Drug Screen. Data for the cln2 rad14 strain (AID 165);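 note: 0% = growth equal to vehicle treated cultures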; settings: S. cerevisiae cln2 rad14 strain, at 50.0 µM, active compounds read high
# Procedure, shortened: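 The screen exposed genetically defined yeast (cln2 rad14) to test compounds and scored growth inhibition relative to vehicle-treated controls.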
# [5] = NCI Yeast Anticancer Drug Screen. Data for the bub3 strain (AID 167); settings: S. cerevisiae bub3 mutant strain, at 50.0 µM, active compounds read high
# Procedure, shortened: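 Mutant yeast screening strain plus compound; vehicle-treated cultures serve as the 0% inhibition reference.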
# [6] = NCI Yeast Anticancer Drug Screen. Data for the mlh1 rad18 strain (AID 175); settings: S. cerevisiae mlh1 rad18 strain growth inhibition; at 50.0 µM; active compounds read high
# Procedure, shortened: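 Compound-treated yeast growth, normalised to vehicle controls. Strain bears defined DNA repair mutations.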
Compound,growth inhibition [1],growth inhibition [2],growth inhibition [3],growth inhibition [4],growth inhibition [5],growth inhibition [6]
O=C(Nc1ccccc1)Oc1ccc(Cl)cc1Cc1ccccc1,99.7% (active),99.8% (active),99.8% (active),99.8% (active),99.8% (active),99.8% (active)
CCN(CC)C(=O)c1cccc2c1OCO2,-17.7%,13.6%,2.35%,0.25%,1.4%,-9.6%
CCOC(=O)c1c(C)[nH]c(C)c1/C=C/C(=O)O,0.95%,-5.1%,-0.9%,1.45%,2.35%,-0.8%
CCCCCC(=O)O,-20.2%,-7.1%,-42.1%,26.9%,-38.9%,16.8%
O=C(Cl)c1ccc(Cc2ccc([N+](=O)[O-])cc2)cc1,14.8%,8.4%,11.4%,-21.9%,-17.1%,12.4%
O=C(COc1ccc(Cl)c(Cl)c1)NCc1ccc([N+](=O)[O-])cc1,0.35%,28.2%,20.9%,-10.7%,27.8%,22.9%
O=C1CC[C@H]2[C@@H]3N1c1ccccc1[C@@]31CCN3C/C(=C/CBr)[C@@H]2C[C@H]31,21.4%,-3.05%,6.25%,19.4%,-1.8%,11.1%
O=[N+]([O-])c1ccc(P(=O)(O)c2ccc([N+](=O)[O-])cc2)cc1,15%,17.6%,23.6%,-25.9%,-11%,34.7%
CN(C)c1ccc(C(=O)c2ccc([N+](=O)[O-])cc2)cc1,-1.6%,-10%,0.5%,6.3%,-4.95%,-8.25%
CCOC(=O)N1CCN(c2c(N)nc(C)[nH]c2=O)CC1,-49.6%,-20.9%,-55.3%,-14.8%,19.1%,-58.5%
O=C(Nc1ccc(Cl)c(Cl)c1)OC1C=CS(=O)(=O)C1 (configuration not stated),-7.9%,-5.95%,-12.3%,7.7%,3.5%,-0.15%
C=CCNC(=S)Nc1ccc(OC(=O)NC2CCCCC2)cc1,6.4%,23.6%,15.1%,-7.85%,-2.4%,31.9%
CC(C)CCCC(C)C1CCC2C3C(=O)C=C4C=CCCC4(C)C3CCC12C (configuration not stated),5.95%,11.2%,34.1%,9.55%,5.9%,10.5%
CCOC(CS(=O)(=O)CC(N)=O)OCC,6.3%,0.45%,-3.75%,-29.4%,-11.8%,5.8%
c1ccc(CCCOCCCc2ccccc2)cc1,24.9%,14.8%,9.15%,7.4%,51.2%,22.4%
CCOC(=O)Nc1ccc(F)c(C(F)(F)F)c1,-8.05%,4.45%,8.6%,-52.3%,11.6%,-4.25%
CC1=CC[C@](C)(O)[C@@]2(C)CC[C@H]3C(=C(C)C)C(=O)C[C@]3(C)C[C@H]12,9%,1.3%,19.9%,33.4%,10.2%,17.5%
N#Cc1nnc2cc(-c3ccccc3)nn2c1-c1ccco1,27.9%,11.2%,16.3%,35.5%,28.1%,31.4%
COC(=O)C1CC(OC(C)=O)C2OC(C)(C)OC2C1OC(C)=O (configuration not stated),7.5%,1.55%,-3.15%,0.55%,8.55%,-3%
Cc1ccc(-n2cnc(C(=N)C#N)c2N)cc1,-15.6%,-31.7%,-10%,-12.1%,9.55%,-13.1%
C=CC1C(OC2OC(CO)C(O)C(O)C2O)OC=C(C(=O)OC)C1CC=O (configuration not stated),32.9%,11.9%,4.15%,13.4%,18.3%,32.7%

Compound,growth inhibition [1],growth inhibition [2],growth inhibition [3],growth inhibition [4],growth inhibition [5],growth inhibition [6]
Fc1ccc2c(c1)Nc1ccccc1S2,-6.1%,-1.95%,7.65%,-8.85%,-16%,-14.6%
Cc1cc(OCCCC[N+](C)(C)Cc2ccc(Br)o2)c(C(C)C)cc1Cl,99.5% (active),99.5% (active),99.2% (active),99.3% (active),99.2% (active),99.3% (active)
c1ccc(-c2cc3nc4ccccc4nc3o2)cc1,-6.65%,-10.6%,-13%,1.6%,2.15%,-4.4%
CCOC(=O)C(=O)C(Cc1ccccc1)C(=O)OCC (configuration not stated),0.2%,-3.95%,9.75%,-46.5%,11.7%,-7.2%
COc1ccc(SSc2ccc(OC)cc2)cc1,25.9%,-1.1%,12.2%,1.95%,6.2%,18.8%
CCN(CC)c1ccc(-c2c3ccccc3nc3ccccc23)cc1,-5.05%,-7.75%,7.45%,-12.4%,-17.1%,-3.5%
COc1cc(C(=O)O)cc(OC)n1,10.8%,4.15%,-6.6%,-36.4%,-16.9%,8.25%
C/C=C/C(=O)N(CC)CC,9%,-4.25%,3.75%,1.65%,-24.9%,10.8%
NC(=O)c1nnc2cc(F)c(F)cc2c1N,-15.8%,-20.8%,-9.65%,3.8%,9.5%,-16.6%
OC(CCCN1CCN2CCc3[nH]c4ccccc4c3C2C1)c1ccc(F)cc1 (configuration not stated),23.9%,-1.8%,13.7%,14.3%,1.3%,10.8%
O=C(Nc1cccc(Cl)c1)C(=O)C(C(=O)c1ccc2ccccc2c1)C1OC(=O)c2ccccc21 (configuration not stated),39%,18.4%,26.1%,37.2%,22.9%,-9.1%
CC(=O)Oc1ccccc1Cl,18.1%,31.5%,25.9%,13.3%,19.1%,16.8%
C(=C\c1ccc(-c2ccccc2)cn1)/c1ccccc1,-8.5%,-15.8%,-3.45%,-26.6%,24.8%,-12%
Cc1ccc(C(=O)CC2=NC3NN(c4ccccc4)C(=O)C3=C2CC(=O)c2ccc(C)cc2)cc1 (configuration not stated),38%,2.4%,4.55%,-13.1%,-9.05%,45.3%
O=C1c2cc3c(-c4ccccc4)oc(-c4ccccc4)c3cc2C(=O)c2c(O)ccc(O)c21,1.2%,-7.15%,-20.6%,-4.7%,-5.75%,5.5%
O=C(O)CCC(=O)C(Cc1ccccc1)NC(=O)c1ccccc1 (configuration not stated),-14.4%,-16.6%,-10.1%,-4.05%,6.1%,-10.4%
COC(OC)c1ccccc1CO,-7.6%,-28.5%,-6.1%,-41.5%,3.65%,-14.8%
CCC(Sc1cc(Cl)c(C)cc1S(=O)(=O)Nc1nc(N)nc(N(C)C)n1)C(=O)O (configuration not stated),-16.1%,-10.1%,6.3%,25.2%,-12.3%,2%
CC(=O)Oc1ccc(/C=N\N(C)CN(C)/N=C/c2ccc(OC(C)=O)cc2)cc1,14%,-9.65%,31.6%,18.4%,1.65%,17.7%
ClCC1COC(CCc2ccccc2)O1 (configuration not stated),18.4%,-3.5%,-10.9%,64.2%,3.1%,7.7%
OC(c1cccc(OCc2ccccc2)c1)c1ccccn1 (configuration not stated),4.95%,-6.6%,2.15%,-20.9%,2.15%,2%
